The source made the active and inactive calls. Unless noted, no rule for the calls is given here.
Experiments:
[1] = anti-His antibody binders, primary screen, artefact control for SMM control protein annotation, biochemical, small-molecule microarray, 635 nm fluorescence (AID 1128); settings: anti-His Alexa647 antibody binding, higher = more signal;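 also: score merges feature fluorescence with signal-to-noise for each printed compound spot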
[2] = tested on: Human papillomavirus type 1a E7 protein (residues 1-88); test: HPV1a E7 small-molecule binders, primary screen, biochemical, small-molecule microarray, residues 1-88, 635 nm (AID 1129); settings: small-molecule microarray binding, fluorescence 635 nm; higher = more signal
[3] = biological target: Focal adhesion kinase 1 (Homo sapiens) (UniProt Q05397); test: small-molecule microarray binders of FAK, primary screen, biochemical, 635/667 nm fluorescence, BSA, DTT (AID 1130); settings: PTK2 binding, 635 nm fluorescence, higher = more signal;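 also: composite of spot emission at 667 nm and signal to noise over triplicate slides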
[4] = tested on: Fibrinogen (Alexa647-labelled); test: fibrinogen binders on compound microarrays, profiling panel, artefact control for SMM control-protein annotation, biochemical, small-molecule microarray, 635/667 nm fluorescence (AID 1131); settings: fibrinogen-A647 binding fluorescence, higher = more signal;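 also: z-score merges 667 nm fluorescence with per-spot signal-to-noise over triplicate slides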
[5] = biological target: Follistatin (Homo sapiens) (UniProt P19883); test: follistatin binders on small-molecule microarrays, primary screen, biochemical, small-molecule microarray, 635/667 nm fluorescence (AID 1132); settings: FST binding, 635 nm fluorescence, higher = more signal
[6] = biological target: Fibroblast growth factor 2 (Homo sapiens) (UniProt P09038); test: FGF2 binders on small-molecule microarrays, primary screen, biochemical, small-molecule microarray, 635/667 nm fluorescence (AID 1133); settings: small-molecule microarray binding, FGF2, fluorescence 635/667; higher = more signal
[7] = mitochondrial membrane potential change in A549 cells, profiling panel, cell-based, JC-1 fluorescence, basal, 24 h, 100 nL (AID 1138); settings: higher = more signal;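 also: A549 lung adenocarcinoma cells under basal conditions with no added stimulus; test concentration not given here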
Lefty1 = Lefty1 binders on small-molecule microarrays, primary screen, biochemical, small-molecule microarray, 635/667 nm fluorescence (AID 1139); settings: small-molecule microarray binding, fluorescence 635/667; higher = more signal
[8] = tested on: wheat germ agglutinin (Triticum aestivum), Alexa647-labelled; test: wheat germ agglutinin binders on compound microarrays, profiling panel, artefact control for SMM control-protein annotation, biochemical, small-molecule microarray, 635/667 nm fluorescence (AID 1140); settings: WGA-A647 binding, 635 nm fluorescence, higher = more signal;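 also: score merges 667 nm feature emission with signal to noise over triplicate slides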
[9] = biological target: Luciferin 4-monooxygenase (Photinus pyralis) (UniProt P08659); test: firefly luciferase enzyme inhibitors, primary screen, biochemical, luminescence, purified enzyme, 2006 set (AID 1141); settings: SteadyGlo luminescence, 30 min, higher = more signal, called active from +8 up or from −8 down;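 also: cell-free assay with purified firefly luciferase at 100 ng per well in PBS; test concentration not given here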
[10] = tested on: Wnt5a (protein binding on small-molecule microarray); test: Wnt5a binders on small-molecule microarray, primary screen, biophysical, 635/667 nm fluorescence (AID 1142); settings: 635 nm fluorescence, higher = more signal;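 also: fluorescence read at 667 nm with signal to noise per printed feature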
[11] = cell viability in Huh7 cells, primary screen, cytotoxicity control for HCV replication inhibitor project, CellTiter-Glo luminescence, basal, 48 h (AID 1143); settings: Huh7 HCV replicon, higher = more signal, called active from +8 up or from −8 down;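 also: Huh7 hepatoma cells carrying a hepatitis C replication reporter with no stimulus; test concentration not given here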
[12] = P. aeruginosa biofilm formation inhibitors, primary screen, PAO1 strain, BacTiter-Glo luminescence, LB-PBS (AID 1144); settings: 12 h, higher = more signal
[13] = CREB reporter modulators without forskolin, primary screen, cell-based, PC12, CRE-LacZ reporter, unstimulated (AID 1145); settings: no forskolin, luminescence, 4.5 h, higher = more signal, called active from +8 up or from −8 down
[14] = CREB reporter modulators under forskolin, primary screen, cell-based, PC12, CRE-LacZ reporter, forskolin-stimulated (AID 1146); settings: luminescence, 4.5 h, higher = more signal, called active from +8 up or from −8 down;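 also: PC12 cells with 6xCRE LacZ reporter stimulated by forskolin 10 µM; beta-galactosidase reporter signal reflecting CREB driven transcription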
[15] = biological target: Streptavidin (Streptomyces avidinii) (UniProt P22629); test: streptavidin binders on small-molecule microarray, primary screen, artefact control for SMM compound annotation, biophysical, 635/667 nm fluorescence (AID 1147); settings: streptavidin binding, higher = more signal;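 also: signal reflects streptavidin binding to arrayed compounds as a control protein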
[16] = small-molecule binders of probe aInhba, primary screen, biochemical, small-molecule microarray, 635/667 nm fluorescence (AID 1148); settings: higher = more signal;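 also: score merges 667nm spot fluorescence with signal-to-noise for antibody binding to printed compounds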
Torsin-1A (Homo sapiens) [17] = biological target: Torsin-1A (Homo sapiens) (UniProt O14656); test: torsin A binders from cell lysate, primary screen, small-molecule microarray, wild-type, 635/667 nm (AID 1149); settings: COS7 hTOR1A-WT lysate, 635 nm fluorescence, higher = more signal
Torsin-1A (Homo sapiens) [18] = biological target: Torsin-1A (Homo sapiens) (UniProt O14656); test: small-molecule binders of mutant TOR1A in lysate, primary screen, cell lysate, small-molecule microarray, COS7 lysate, 635/667 nm fluorescence (AID 1150); settings: COS7 hTOR1A mutant lysate, 635 nm fluorescence, higher = more signal;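 also: score pools 667 nm emission and signal to noise measuring lysate protein binding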
[19] = tested on: Sonic hedgehog protein (Shh); test: small-molecule binders of Shh protein, primary screen, biochemical, small-molecule microarray, 635/667 nm fluorescence (AID 1151); settings: small-molecule microarray binding, 635 nm fluorescence; higher = more signal;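 also: Shh protein binding to compounds spotted on small-molecule microarray slides; score combines spot fluorescence intensity with signal-to-noise across triplicate slides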

Focal adhesion kinase 1 (Homo sapiens), sequence (Q05397 whole entry, looked up): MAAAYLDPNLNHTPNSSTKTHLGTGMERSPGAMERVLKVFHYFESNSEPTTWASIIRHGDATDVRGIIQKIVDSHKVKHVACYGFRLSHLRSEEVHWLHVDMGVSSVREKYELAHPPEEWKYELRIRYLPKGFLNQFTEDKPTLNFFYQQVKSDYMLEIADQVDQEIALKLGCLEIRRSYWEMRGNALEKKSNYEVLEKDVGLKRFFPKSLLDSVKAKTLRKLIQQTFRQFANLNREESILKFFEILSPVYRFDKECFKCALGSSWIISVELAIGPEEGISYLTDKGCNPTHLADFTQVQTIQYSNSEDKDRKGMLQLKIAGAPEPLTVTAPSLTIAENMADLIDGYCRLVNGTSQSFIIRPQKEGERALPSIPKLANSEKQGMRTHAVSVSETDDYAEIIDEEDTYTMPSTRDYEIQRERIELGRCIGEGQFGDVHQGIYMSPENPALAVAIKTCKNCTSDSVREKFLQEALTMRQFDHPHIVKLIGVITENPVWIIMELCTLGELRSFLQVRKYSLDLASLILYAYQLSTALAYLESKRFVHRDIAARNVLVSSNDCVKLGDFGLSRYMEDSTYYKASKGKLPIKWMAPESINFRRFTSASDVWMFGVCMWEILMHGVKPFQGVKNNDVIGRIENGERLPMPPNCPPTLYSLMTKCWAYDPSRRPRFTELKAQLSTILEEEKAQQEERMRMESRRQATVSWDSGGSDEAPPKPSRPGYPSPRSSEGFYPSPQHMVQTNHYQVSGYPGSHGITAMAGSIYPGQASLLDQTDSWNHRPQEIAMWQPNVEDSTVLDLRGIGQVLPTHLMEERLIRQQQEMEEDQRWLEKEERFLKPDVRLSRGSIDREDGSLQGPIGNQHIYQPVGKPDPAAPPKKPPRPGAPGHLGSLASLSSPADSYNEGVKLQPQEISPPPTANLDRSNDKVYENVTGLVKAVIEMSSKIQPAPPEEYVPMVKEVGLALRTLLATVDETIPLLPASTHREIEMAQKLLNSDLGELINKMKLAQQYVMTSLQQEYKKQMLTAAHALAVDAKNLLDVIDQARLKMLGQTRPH
Follistatin (Homo sapiens), sequence (P19883 whole entry, looked up): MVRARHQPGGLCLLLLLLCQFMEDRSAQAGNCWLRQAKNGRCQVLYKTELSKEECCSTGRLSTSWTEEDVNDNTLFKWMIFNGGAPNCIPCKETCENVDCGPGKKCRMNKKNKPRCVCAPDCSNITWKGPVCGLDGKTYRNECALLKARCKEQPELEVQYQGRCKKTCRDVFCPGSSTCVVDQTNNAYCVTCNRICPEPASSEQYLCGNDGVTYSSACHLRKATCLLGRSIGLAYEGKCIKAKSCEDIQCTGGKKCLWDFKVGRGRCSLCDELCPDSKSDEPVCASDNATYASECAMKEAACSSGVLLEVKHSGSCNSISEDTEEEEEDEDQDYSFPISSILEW
Fibroblast growth factor 2 (Homo sapiens), sequence (P09038 whole entry, looked up): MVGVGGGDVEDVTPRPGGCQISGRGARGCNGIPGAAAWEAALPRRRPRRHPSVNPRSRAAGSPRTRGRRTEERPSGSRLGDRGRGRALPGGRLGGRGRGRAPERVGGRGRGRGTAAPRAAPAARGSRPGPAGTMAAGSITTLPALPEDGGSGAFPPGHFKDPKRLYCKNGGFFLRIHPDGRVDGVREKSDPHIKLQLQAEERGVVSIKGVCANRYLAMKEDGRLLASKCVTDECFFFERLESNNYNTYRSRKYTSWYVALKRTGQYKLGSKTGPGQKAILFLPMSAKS
Torsin-1A (Homo sapiens), sequence (O14656 whole entry, looked up): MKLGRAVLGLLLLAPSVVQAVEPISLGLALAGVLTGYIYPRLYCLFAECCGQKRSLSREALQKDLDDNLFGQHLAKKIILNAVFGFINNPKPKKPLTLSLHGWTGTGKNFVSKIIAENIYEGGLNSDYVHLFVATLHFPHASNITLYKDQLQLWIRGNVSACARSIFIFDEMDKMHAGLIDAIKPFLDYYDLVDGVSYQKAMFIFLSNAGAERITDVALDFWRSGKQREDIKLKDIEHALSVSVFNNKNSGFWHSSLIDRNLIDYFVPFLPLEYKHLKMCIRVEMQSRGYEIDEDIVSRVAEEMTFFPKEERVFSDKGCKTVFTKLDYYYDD
Streptavidin (Streptomyces avidinii), sequence (P22629 whole entry, looked up): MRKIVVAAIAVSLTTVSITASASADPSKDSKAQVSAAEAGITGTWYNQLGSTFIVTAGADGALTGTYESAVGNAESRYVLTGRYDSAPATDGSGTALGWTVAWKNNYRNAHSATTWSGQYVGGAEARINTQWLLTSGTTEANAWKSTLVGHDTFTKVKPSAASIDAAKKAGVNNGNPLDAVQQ
Luciferin 4-monooxygenase (Photinus pyralis), sequence (P08659 whole entry, looked up): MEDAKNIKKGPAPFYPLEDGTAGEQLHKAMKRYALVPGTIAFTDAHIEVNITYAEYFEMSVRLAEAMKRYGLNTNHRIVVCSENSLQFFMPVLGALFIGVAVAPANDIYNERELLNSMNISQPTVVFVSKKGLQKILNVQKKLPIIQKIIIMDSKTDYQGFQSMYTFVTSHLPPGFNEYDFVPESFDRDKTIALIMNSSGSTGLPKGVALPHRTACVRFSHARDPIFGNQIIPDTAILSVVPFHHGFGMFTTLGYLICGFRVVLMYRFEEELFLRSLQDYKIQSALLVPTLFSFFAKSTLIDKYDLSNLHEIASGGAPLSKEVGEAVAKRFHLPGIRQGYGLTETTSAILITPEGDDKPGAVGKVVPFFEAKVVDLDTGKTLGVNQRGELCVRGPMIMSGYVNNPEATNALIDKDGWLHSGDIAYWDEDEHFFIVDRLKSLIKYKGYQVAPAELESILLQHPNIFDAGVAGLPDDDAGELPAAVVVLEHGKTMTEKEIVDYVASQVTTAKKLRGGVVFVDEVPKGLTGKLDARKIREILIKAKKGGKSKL

| SMILES | composite z-score [1] | composite z-score [2] | composite z-score [3] | composite z-score [4] | composite z-score [5] | composite z-score [6] | z-score [7] | composite z-score (Lefty1) | composite z-score [8] | z-score [9] | composite z-score [10] | z-score [11] | z-score [12] | z-score [13] | z-score [14] | composite z-score [15] | composite z-score [16] | composite z-score (Torsin-1A (Homo sapiens) [17]) | composite z-score (Torsin-1A (Homo sapiens) [18]) | composite z-score [19] |
| --- | --- | --- | --- | --- | --- | --- | --- | --- | --- | --- | --- | --- | --- | --- | --- | --- | --- | --- | --- | --- |
| CCCNC(=O)[C@@H]1c2ccccc2C(=O)N(Cc2ccccc2Cl)[C@H]1c1ccc(CO)cc1 | 2.58 | 1.19 | 0.497 | 0.691 | 1.36 | 1.3 | 3.16 | 1.1 | 1.09 | -1.54 (inactive) | 0.4 | -1.44 (inactive) | 0.378 (inactive) | -0.412 (inactive) | -0.366 (inactive) | 0.802 | 0.264 | 0.174 | 0.461 | 1.9 |
| CC(C)OC(=O)C=C1C[C@@H](c2ccc(C#N)cc2)O[C@@H](c2ccc(C#N)cc2)O1 | 1.48 | 1.22 | 0.704 | 0.978 | 1.31 | 0.267 | -0.356 | 0.48 | 0.972 | -0.178 (inactive) | 0.923 | -2.6 (inactive) | 0.618 (inactive) | 2.74 (inactive) | 0.421 (inactive) | 0.77 | 0.165 | 1.99 | 2.06 | 0.292 |
| CC1CC/C=C\[C@H]2OC34C=CCN(Cn5nnc6ccccc65)C(=O)[C@H]3N(CCO)C(=O)[C@@H]4C2C(=O)O1 (stereo not given in full) | 0.885 | 1.16 | 1.42 | -1.14 | -0.312 | -1.35 | -0.547 | -0.428 | 1.24 | -1.98 (inactive) | -0.335 | -2.74 (inactive) | -2.49 (inactive) | -1.44 (inactive) | -1.01 (inactive) | -0.923 | -0.0719 | 2.73 | 2.11 | -0.0981 |
| O=C1C[C@@H](O)[C@@H](O)[C@@H]2[C@@H]3C(=O)N(C4CCCCC4)C(=O)[C@@H]3CC[C@H]12 | 0.335 | 0.949 | 0.329 | 0.583 | 0.525 | 0.521 | -0.338 | 0.422 | 0.103 | -0.163 (inactive) | 0.0832 | 0.406 (inactive) | -0.653 (inactive) | -0.0258 (inactive) | -0.444 (inactive) | 0.0447 | -0.128 | 0.296 | 0.585 | -0.0419 |
| CCOC(=O)NN=C1C[C@@H](O)[C@@H](O)[C@@H]2[C@@H]3C(=O)N(C(C)(C)C)C(=O)[C@@H]3CC[C@@H]12 | -0.889 | -0.461 | 0.291 | -0.417 | -0.686 | 0.638 | 0.0179 | -0.519 | -1.19 | 0.413 (inactive) | -0.263 | 0.312 (inactive) | 0.125 (inactive) | -0.0246 (inactive) | 0.244 (inactive) | -0.784 | -0.0849 | 0.527 | 0.541 | -0.36 |

Reference: PubChem BioAssay
